Among the data in PubChem BioAssay (NCATS) are outcome and Potency values, retold here.

A short description of test [1]: S16 Schwann cell viability assay (CellTiter-Glo assay) (AID 624031).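 Note: native untransfected S16 rat Schwann cells; cellular ATP luminescence as a viability measure; nearly all actives have a fitted effect of over 70% in size.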 In a few lines: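 Parental S16 cells, 24 h compound, 37 °C. ATP-luminescence viability; DMSO = 0% activity, empty wells as reference; curves classified by fit quality and efficacy.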
The nature of test [2]: S16 Schwann cell PMP22 intronic element beta-lactamase assay (AID 624044; calls by dose curve; note: nearly all actives have a fitted effect of over 15% in size). In a few lines: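 Beta-lactamase reporter under a PMP22 intronic regulatory element in stable S16 rat Schwann cells; 24 h compound exposure. 460 nm blue signal normalized between DMSO (0%) and potassium clavulanate, with 535 nm FRET tracking viability; curves classed by r2 and response.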
The next test deals with AA1029. Briefly: qHTS profiling for inhibitors of Plasmodium falciparum proliferation (AID 504749). Note: nearly all actives have a fitted effect of over 60% in size. Note: potency is the fitted concentration of half-maximal effect. The note with it: P. falciparum in erythrocytes, SYBR Green DNA, 72 h; series mostly up to 28.7 µM. The procedure, abridged: (§1)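 SYBR Green fluorescence (ex 485 nm, em 535 nm) reports parasite DNA after 72 h compound exposure of infected red cells at 0.3% parasitemia, 2.5% hematocrit; signal normalized to 0.29 uM artemisinin and vehicle wells.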

In the next test the test system is CP211. The test is described as above. The note with it: P. falciparum in erythrocytes, SYBR Green DNA, 72 h; series mostly up to 28.7 µM. In a few lines:
as §1

A further test deals with CP215. Described as above. The note with it: P. falciparum in erythrocytes, SYBR Green DNA, 72 h; series mostly up to 28.7 µM. The procedure, abridged:
as §1

The test system of another test is CP217. Described as above. The note with it: P. falciparum in erythrocytes, SYBR Green DNA, 72 h; series mostly up to 28.7 µM. The procedure, abridged: as §1
For another test, the system named is CP250. The description is as above. The note with it: P. falciparum in erythrocytes, SYBR Green DNA, 72 h; series mostly up to 28.7 µM. In a few lines:
as §1

The subject of another test is CP252. Described as above. The note with it: P. falciparum in erythrocytes, SYBR Green DNA, 72 h; series mostly up to 28.7 µM. The procedure, abridged: as §1
In the next test the test system is CP256. The test is described as above. The note with it: P. falciparum in erythrocytes, SYBR Green DNA, 72 h; series mostly up to 28.7 µM. The procedure, abridged: as §1
In a further test the test system is CP260. Described as above. The note with it: P. falciparum in erythrocytes, SYBR Green DNA, 72 h; series mostly up to 28.7 µM. The procedure, abridged:
as §1

Another test relates to CP266. Described as above. The note with it: P. falciparum in erythrocytes, SYBR Green DNA, 72 h; series mostly up to 28.7 µM. In a few lines: as §1
The next test has as its system CP286. The description is as above. The note with it: P. falciparum in erythrocytes, SYBR Green DNA, 72 h; series mostly up to 28.7 µM. The procedure, abridged: as §1
The test system of a further test is CP297. The test is described as above. The note with it: P. falciparum in erythrocytes, SYBR Green DNA, 72 h; series mostly up to 28.7 µM. The procedure, abridged: as §1
A further test relates to CP315. The description is as above. The note with it: P. falciparum in erythrocytes, SYBR Green DNA, 72 h; series mostly up to 28.7 µM. The procedure, abridged: as §1
The test system of the next test is CP329. The test is described as above. The note with it: P. falciparum in erythrocytes, SYBR Green DNA, 72 h; series mostly up to 28.7 µM. The procedure, abridged:
as §1

A further test has as its system FAB9. The description is as above. The note with it: P. falciparum in erythrocytes, SYBR Green DNA, 72 h; series mostly up to 28.7 µM. In a few lines:
as §1

The subject of the next test is N140. The description is as above. The note with it: P. falciparum in erythrocytes, SYBR Green DNA, 72 h; series mostly up to 28.7 µM. In a few lines: as §1
Another test deals with PC15. The test is described as above. The note with it: P. falciparum in erythrocytes, SYBR Green DNA, 72 h; series mostly up to 28.7 µM. The procedure, abridged: as §1
A further test deals with SC27B. The description is as above. The note with it: P. falciparum in erythrocytes, SYBR Green DNA, 72 h; series mostly up to 28.7 µM. The procedure, abridged: as §1
The subject of a further test is TAB165. The description is as above. The note with it: P. falciparum in erythrocytes, SYBR Green DNA, 72 h; series mostly up to 28.7 µM. The procedure, abridged:
as §1

Inconclusive results are not listed. The source made the active and inactive calls. Unless noted, calls come from the whole dose curve; as a rule, active = well fitted curve in the direction sought with a large enough effect; inconclusive = small, poorly fitted or top-dose-only effect, or another doubt; inactive = no such curve, though single readings can be large; an effect the other way counts as inactive or inconclusive.

With `CO[C@H]1/C=C/O[C@@]2(C)Oc3c(C)c(O)c4c(O)c(c(/C=N\N5CCN(C6CCCC6)CC5)c(O)c4c3C2=O)NC(=O)/C(C)=C\C=C\[C@H](C)[C@H](O)[C@@H](C)[C@@H](O)[C@@H](C)[C@H](OC(C)=O)[C@@H]1C`, the outcome in test [1] and in test [2] was inactive. The Potency is 1260 nM (active) in the test on AA1029; 4260 nM (active) with CP211; 4260 nM (active) in the test on CP215; 1410 nM (active) with CP217; 3160 nM (active) in the test on CP250; 1410 nM (active) in the test on CP252. Besides, the Potency was 2820 nM (active) with CP256; 1000 nM (active) with CP260; 6010 nM (active) with CP266; 2240 nM (active) in the test with CP286; 1690 nM (active) in the test on CP297; 4780 nM (active) in the test with CP315. The Potency in the test on CP329 is 4780 nM (active); in the test on FAB9, 10000 nM (active); with N140 it was 141 nM (active); with PC15 it was 794 nM (active); with SC27B, 251 nM (active); in the test on TAB165, 158 nM (active).

For the compound `C=C1/C(=C\C=C2/CCC[C@]3(C)[C@@H]([C@H](C)CCCC(C)(C)O)CC[C@@H]23)C[C@@H](O)C[C@@H]1O`, in [2], the result was inactive. In addition, the Potency result in the test on AA1029, with CP211, with CP215, with CP217, in the test with CP250 and with CP252 was “inactive” in each case. For the same compound, the Potency result with CP256, with CP260, with CP266, with CP286, in the test on CP297 and in the test with CP315 was “inactive” in each case. In addition, the Potency entry in the test on CP329, with FAB9, with N140, in the test with PC15, in the test with SC27B and in the test on TAB165 was “inactive” in each case.

Consider `CC(C)n1c(/C=C/[C@H](O)C[C@H](O)CC(=O)O)c(-c2ccc(F)cc2)c2ccccc21`, for which the result in [1] was inactive.

`CN=C(N)NCCCC(N)C(=O)O` (stereo not given): the compound was classed as inactive in test [1] and in test [2]. Further, the Potency entry with AA1029, with CP211, in the test with CP215, with CP217, in the test on CP250 and with CP252 was “inactive” throughout. For the same compound, the Potency result in the test with CP256, in the test with CP260, in the test with CP266, in the test with CP286, in the test on CP297 and with CP315 was “inactive” throughout. Besides, the Potency result in the test on CP329, with FAB9, in the test with N140, in the test on PC15, in the test with SC27B and in the test on TAB165 was “inactive” in each case.

On to `CN1C(=O)CCC1c1cccnc1` (stereo not given), for which the call in test [1] and in test [2] was inactive. In addition, the Potency entry in the test with AA1029, with CP211, in the test with CP215, with CP217, in the test with CP250 and in the test on CP252 was “inactive” throughout. The Potency result in the test on CP256, with CP260, in the test with CP266, with CP286, in the test with CP297 and in the test on CP315 was “inactive” each time. In addition, the Potency entry in the test on CP329, in the test on FAB9, in the test on N140, with PC15, in the test on SC27B and with TAB165 was “inactive” in each case.
